Experiment [1] deals with Estrogen receptor beta (Homo sapiens) (UniProt Q92731). Kind of experiment: qHTS assay to identify small molecule antagonists of the estrogen receptor beta (ER-beta) signaling pathway (AID 1259378; active = well fitted inhibition curve with a large enough effect in the signal ratio in the repeat runs, not every such curve was filed as active; the % refers to the signal ratio; note: potency is the fitted concentration of half-maximal effect). In a few lines: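 ER-beta-UAS-bla HEK293T cells in 2% charcoal-stripped FBS medium treated with compound plus 1nM final 17-beta-estradiol for 16 hr at 37C. Beta-lactamase reporter read by FRET substrate fluorescence after 2 hours at room temperature.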
Sequence of Estrogen receptor beta (Homo sapiens) (Q92731 whole entry, looked up): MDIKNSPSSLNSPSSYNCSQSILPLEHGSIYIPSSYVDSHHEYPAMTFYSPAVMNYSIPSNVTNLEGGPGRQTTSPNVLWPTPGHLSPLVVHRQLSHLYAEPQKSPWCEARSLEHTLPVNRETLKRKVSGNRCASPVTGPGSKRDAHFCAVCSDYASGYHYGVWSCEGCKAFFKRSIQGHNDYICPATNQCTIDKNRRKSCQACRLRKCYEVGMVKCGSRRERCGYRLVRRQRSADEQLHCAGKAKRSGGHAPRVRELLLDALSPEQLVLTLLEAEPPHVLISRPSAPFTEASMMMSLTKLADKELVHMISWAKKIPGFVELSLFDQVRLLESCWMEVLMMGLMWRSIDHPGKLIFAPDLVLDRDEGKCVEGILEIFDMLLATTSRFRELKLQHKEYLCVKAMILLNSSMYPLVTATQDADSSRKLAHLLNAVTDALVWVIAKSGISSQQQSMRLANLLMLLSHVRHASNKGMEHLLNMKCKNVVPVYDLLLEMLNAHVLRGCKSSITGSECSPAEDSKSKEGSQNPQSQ

Experiment [2] in a line: qHTS assay to identify small molecule agonists of the androgen receptor (AR) signaling pathway in the presence of an antagonist - cell viability counter screen (AID 1259379). Note: nearly all actives have a fitted effect of over 25% in size. Note: potency is the fitted concentration of half-maximal effect. The gist of the method:
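Cells: MDA-kb2 (MMTV-luc, AR and GR elements), 3,000/well, 5 hr settle. Added: nilutamide 3.0uM final, then compounds (15 conc.). Incubation: 16 hr, 37C, no CO2. Read-out: CellTiter-Fluor, 1 hr, fluorescence.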
(qHTS replaces the single test concentration by a dilution series.)

The nature of experiment [3]: qHTS assay to identify small molecule agonists of the estrogen receptor beta (ER-beta) signaling pathway - cell viability counter screen (AID 1259380). Note: nearly all actives have a fitted effect of over 30% in size. Note: potency is the fitted concentration of half-maximal effect. In a few lines:
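HEK293T ER-beta-UAS-bla; 2% CS-FBS; 6 hr pre-plate, 16 hr cpd at 37C/5% CO2; LiveBLAzer read first, then CellTiter-Glo 30 min RT, luminescence.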

Experiment [4] concerns the target Androgen receptor (Homo sapiens) (UniProt P10275). Kind of experiment: qHTS assay to identify small molecule agonists of the androgen receptor (AR) signaling pathway in the presence of an antagonist (AID 1259381; calls by dose curve; note: nearly all actives have a fitted effect of over 15% in size). In a few lines:
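MDA-kb2 cells, 3,000/well, rested 5hr at 37C/0% CO2 → nilutamide 3.0uM final or buffer → compounds, 15 conc. → 16hr at 37C → ONE-Glo, 30min RT → luminescence.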

Experiment [5] in a line: qHTS assay to identify small molecule antagonists of the estrogen receptor beta (ER-beta) signaling pathway - cell viability counter screen (AID 1259382). Note: nearly all actives have a fitted effect of over 55% in size. Note: potency is the fitted concentration of half-maximal effect. In a few lines:
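Cells: ER-beta-UAS-bla HEK293T, 2,000/well, 2% CS-FBS, 6 hr settle. Cpd + E2 (1nM final), 16 hr, 37C/5% CO2. Bla FRET substrate 2 hr RT, then CellTiter-Glo 30 min RT, luminescence.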

The target of experiment [6] is Estrogen receptor (Homo sapiens) (UniProt P03372). The experiment in a line: qHTS assay to identify small molecule agonists of the estrogen receptor alpha (ER-alpha) signaling pathway in the presence of an antagonist (AID 1259383; calls by dose curve; note: top concentration of the series differs between compounds; nearly all actives have a fitted effect of over 15% in size). The gist of the method: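 VM7Luc4E2, endog. ER-alpha + 4×ERE-luc; charcoal-stripped FBS, phenol red-free, 5 d; 24hr plating; +10.0nM ICI-182,780 (final); cpds 15 conc, 22hr, 37C/5% CO2; ONE-Glo luminescence.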
Sequence of Estrogen receptor (Homo sapiens) (P03372 whole entry, looked up): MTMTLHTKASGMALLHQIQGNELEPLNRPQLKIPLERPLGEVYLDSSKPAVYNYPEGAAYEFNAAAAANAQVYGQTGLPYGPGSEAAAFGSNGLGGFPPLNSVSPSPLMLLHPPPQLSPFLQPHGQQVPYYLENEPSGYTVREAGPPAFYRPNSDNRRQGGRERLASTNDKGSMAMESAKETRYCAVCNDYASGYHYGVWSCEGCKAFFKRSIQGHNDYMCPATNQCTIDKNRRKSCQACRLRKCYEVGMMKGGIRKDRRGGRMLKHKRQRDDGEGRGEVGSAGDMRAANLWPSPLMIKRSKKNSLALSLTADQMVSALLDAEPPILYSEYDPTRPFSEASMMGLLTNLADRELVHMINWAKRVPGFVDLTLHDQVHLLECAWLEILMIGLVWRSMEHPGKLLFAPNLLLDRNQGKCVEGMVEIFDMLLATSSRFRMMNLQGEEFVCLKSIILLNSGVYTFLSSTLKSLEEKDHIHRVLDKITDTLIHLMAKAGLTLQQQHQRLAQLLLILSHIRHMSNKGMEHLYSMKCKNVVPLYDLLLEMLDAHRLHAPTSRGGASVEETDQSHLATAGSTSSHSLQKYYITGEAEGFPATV

Experiment [7] in a line: qHTS assay to identify small molecule agonists or antagonists of the thyroid stimulating hormone receptor (TSHR) signaling pathway - wild type cell line counter screen (AID 1259384; calls by dose curve; note: potency is the fitted concentration of half-maximal effect). The gist of the method:
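Wild-type Hek293 cells, 800/well, 18 h at 37C, then compound with Ro20-1724 for 30 min RT. cAMP by HTRF (cAMP-d2/anti-cAMP cryptate), 1 h RT, fluorescence read. 15 concentrations, triplicates.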

Experiment [8] deals with Thyrotropin receptor (Homo sapiens) (UniProt P16473). Kind of experiment: qHTS assay to identify small molecule antagonists of the thyroid stimulating hormone receptor (TSHR) signaling pathway (AID 1259385; calls by dose curve; note: nearly all actives have a fitted effect of over 20% in size; note: potency is the fitted concentration of half-maximal effect). The gist of the method: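 TSHR-HEK293 cells (800/well) plated 18 h, then compounds with Ro20-1724 and TSH at 1.5 ng/mL final, 30 min at room temperature. cAMP quantified by HTRF (cAMP-d2/anti-cAMP-cryptate, 1 h); 15 concentrations in triplicate.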
Sequence of Thyrotropin receptor (Homo sapiens) (P16473 whole entry, looked up): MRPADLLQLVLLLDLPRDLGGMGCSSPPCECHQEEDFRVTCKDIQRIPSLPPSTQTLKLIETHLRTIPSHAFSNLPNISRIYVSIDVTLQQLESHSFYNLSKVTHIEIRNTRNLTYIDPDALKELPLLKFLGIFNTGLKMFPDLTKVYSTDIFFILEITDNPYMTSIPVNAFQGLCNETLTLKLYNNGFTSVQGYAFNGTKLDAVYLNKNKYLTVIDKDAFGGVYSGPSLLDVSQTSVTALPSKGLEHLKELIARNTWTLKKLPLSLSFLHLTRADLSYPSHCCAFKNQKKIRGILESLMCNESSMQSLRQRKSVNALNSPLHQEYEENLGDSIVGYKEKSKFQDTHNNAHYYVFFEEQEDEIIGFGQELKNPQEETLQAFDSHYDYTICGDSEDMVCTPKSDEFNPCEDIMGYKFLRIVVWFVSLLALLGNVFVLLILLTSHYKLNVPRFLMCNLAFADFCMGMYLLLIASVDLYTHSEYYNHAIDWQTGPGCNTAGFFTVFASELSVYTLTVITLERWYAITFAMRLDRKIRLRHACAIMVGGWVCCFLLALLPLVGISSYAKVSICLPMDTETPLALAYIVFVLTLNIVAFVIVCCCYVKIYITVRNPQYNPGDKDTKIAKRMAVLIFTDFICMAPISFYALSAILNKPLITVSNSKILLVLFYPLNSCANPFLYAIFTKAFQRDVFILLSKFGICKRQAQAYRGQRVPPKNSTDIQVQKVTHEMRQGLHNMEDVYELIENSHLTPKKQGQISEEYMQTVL

A short description of experiment [9]: qHTS assay to identify small molecule agonists of the estrogen receptor alpha (ER-alpha) signaling pathway in the presence of an antagonist - cell viability counter screen (AID 1259386).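 Note: cells exposed to compounds for 22 h at 37 °C before the viability read; nearly all actives have a fitted effect of over 30% in size.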 Note: potency is the fitted concentration of half-maximal effect. In a few lines: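 VM7Luc4E2, stripped-serum pre-culture 5 d; 24hr plating; +ICI-182,780 10.0nM final; cpds 15 conc, 22hr, 37C/5% CO2; CellTiter-Fluor added at 21hr, fluorescence 1hr later.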

Experiment [10] deals with Progesterone receptor (Homo sapiens) (UniProt P06401). Kind of experiment: qHTS assay to identify small molecule antagonists of the progesterone receptor (PR) signaling pathway (AID 1346795; active = well fitted inhibition curve with a large enough effect in the signal ratio in the repeat runs, not every such curve was filed as active; the % refers to the signal ratio; note: potency is the fitted concentration of half-maximal effect). In a few lines: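 HEK293T PR-UAS-bla reporter cells in charcoal-stripped serum (2%) received compound after a 6 hr settling period, followed by R5020 agonist at 1 nM final; 16 hr incubation preceded the FRET substrate step and fluorescence measurement.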
Sequence of Progesterone receptor (Homo sapiens) (P06401 whole entry, looked up): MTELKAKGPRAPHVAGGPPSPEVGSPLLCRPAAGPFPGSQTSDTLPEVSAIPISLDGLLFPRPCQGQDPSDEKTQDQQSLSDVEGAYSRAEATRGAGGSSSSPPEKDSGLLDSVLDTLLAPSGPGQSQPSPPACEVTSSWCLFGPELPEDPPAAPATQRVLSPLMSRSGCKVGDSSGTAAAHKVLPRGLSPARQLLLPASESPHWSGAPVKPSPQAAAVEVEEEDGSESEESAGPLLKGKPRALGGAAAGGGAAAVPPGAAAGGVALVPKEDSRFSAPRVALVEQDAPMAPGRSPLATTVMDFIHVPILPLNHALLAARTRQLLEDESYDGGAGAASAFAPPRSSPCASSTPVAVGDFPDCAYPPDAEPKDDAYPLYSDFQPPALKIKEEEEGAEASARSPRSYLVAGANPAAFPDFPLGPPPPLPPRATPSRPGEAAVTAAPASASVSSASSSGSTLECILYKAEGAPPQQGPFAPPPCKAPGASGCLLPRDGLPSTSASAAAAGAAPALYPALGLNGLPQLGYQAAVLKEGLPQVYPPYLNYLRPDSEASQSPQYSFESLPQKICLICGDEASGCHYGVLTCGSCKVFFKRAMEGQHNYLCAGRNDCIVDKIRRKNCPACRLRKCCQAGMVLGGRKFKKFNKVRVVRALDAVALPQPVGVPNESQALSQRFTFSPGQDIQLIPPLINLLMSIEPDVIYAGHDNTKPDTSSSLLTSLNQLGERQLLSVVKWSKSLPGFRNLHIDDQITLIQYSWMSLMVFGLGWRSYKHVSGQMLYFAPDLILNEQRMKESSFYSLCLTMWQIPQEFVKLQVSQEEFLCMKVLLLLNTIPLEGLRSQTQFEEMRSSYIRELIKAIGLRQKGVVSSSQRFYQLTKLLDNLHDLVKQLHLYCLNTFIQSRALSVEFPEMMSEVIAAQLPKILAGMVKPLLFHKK

Experiment [11] is described as follows: qHTS assay to identify small molecule antagonists of the progesterone receptor (PR) signaling pathway - cell viability counter screen (AID 1346798). Note: nearly all actives have a fitted effect of over 50% in size. Note: potency is the fitted concentration of half-maximal effect. The gist of the method: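 Same-well multiplex: after 16 hr at 37C with compound and R5020 stimulation, HEK293T cells carrying a UAS-bla reporter received LiveBLAzer substrate (2 hr RT), then CellTiter-Glo (30 min RT) for luminescent viability.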

The nature of experiment [12]: qHTS assay to identify small molecule agonists of the progesterone receptor (PR) signaling pathway - cell viability counter screen (AID 1346799; calls by dose curve; note: nearly all actives have a fitted effect of over 45% in size; note: potency is the fitted concentration of half-maximal effect). In a few lines: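 Counter screen for cytotoxicity: compound-treated PR-UAS-bla HEK293T cells (16 hr, 37C, 5% CO2) were assayed with CellTiter-Glo, luminescence measured after 30 min at room temperature.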
Experiment [13] can be described thus: qHTS assay to identify small molecule antagonists of the TGF-beta/Smad signaling pathway - cell viability counter screen (AID 1346824). Note: nearly all actives have a fitted effect of over 50% in size. Note: potency is the fitted concentration of half-maximal effect. The gist of the method:
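SBE-bla HEK 293T cells, incubated overnight, then compound plus 0.25 ng/mL TGF-beta1 (stock added) for 5 hr at 37 C. Viability was read in the same wells by CellTiter-Glo luminescence after 30 min at room temperature.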

Experiment [14] is described as follows: qHTS assay to identify small molecule agonists of the TGF-beta/Smad signaling pathway - cell viability counter screen (AID 1346829). Note: nearly all actives have a fitted effect of over 45% in size. Note: potency is the fitted concentration of half-maximal effect. The gist of the method:
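Here the cytotoxicity of library compounds is measured in SBE-bla HEK 293T cells treated for 5 hr, using CellTiter-Glo added to wells already read for the beta-lactamase reporter.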

Experiment [15] can be described thus: Human pregnane X receptor (PXR) small molecule agonists, qHTS cell viability counter screen (AID 1346977). Note: nearly all actives have a fitted effect of over 50% in size. Note: potency is the fitted concentration of half-maximal effect. In a few lines:
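Measures live-cell protease fluorescence (CellTiter-Fluor) in PXR-Luc HepG2 cells treated 24hr with compounds at 37C. Cells had 5hr to attach before pin transfer of DMSO solutions.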

Experiment [16] addresses Estrogen receptor beta (Homo sapiens) (UniProt Q92731). The experiment in a line: qHTS assay to identify small molecule agonists of the estrogen receptor beta (ER-beta) signaling pathway (AID 1259377; active = well fitted activation curve with a large enough effect in the signal ratio in the repeat runs, not every such curve was filed as active; the % refers to the signal ratio). In a few lines: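 A UAS-controlled beta-lactamase reporter in ER-beta-UAS-bla HEK293T cells reports receptor activation. Compounds act for 16 hr at 37C in 2% charcoal-stripped serum, and a FRET substrate is read by fluorescence after 2 hours.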

The target in experiment [17] is Progesterone receptor (Homo sapiens) (UniProt P06401). Kind of experiment: qHTS assay to identify small molecule agonists of the progesterone receptor (PR) signaling pathway (AID 1346784; calls by dose curve; note: nearly all actives have a fitted effect of over 30% in size). In a few lines: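 Agonist mode, quantitative HTS format in a HEK 293T line expressing a UAS-controlled beta-lactamase reporter; 16 hr compound exposure at 37C in 2% charcoal-stripped FBS, then LiveBLAzer B/G FRET fluorescence.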

Experiment [18] is described as follows: qHTS assay to identify small molecule agonists of the TGF-beta/Smad signaling pathway (AID 1346859; active = well fitted activation curve with a large enough effect in the signal ratio in the repeat runs, not every such curve was filed as active; the % refers to the signal ratio; note: series mostly up to about 77 µM). In a few lines: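 Smad-responsive beta-lactamase reporter cells (HEK 293T) received compounds from DMSO stocks after overnight attachment, were incubated 5 hr, then treated 2 hr with FRET substrate before dual-emission fluorescence measurement (405 nm excitation).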

The target of experiment [19] is Thyrotropin-releasing hormone receptor (Homo sapiens) (UniProt P34981). Kind of experiment: qHTS assay to identify small molecule antagonists of the thyrotropin-releasing hormone receptor (TRHR) signaling pathway (AID 1346877; active = well fitted inhibition curve with a large enough effect in the repeat runs, not every such curve was filed as active; note: series mostly up to about 51 µM). In a few lines:
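Intracellular calcium fluorescence, read kinetically every second over 3 min, reports TRH-evoked signalling in HEK293 cells carrying TRHR. Test compounds were added 5 min ahead of a 1 nM TRH challenge.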

The target is the same in experiment [20]. Kind of experiment: qHTS assay to identify small molecule agonists of the thyrotropin-releasing hormone receptor (TRHR) signaling pathway (AID 1346891; calls by dose curve;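 note: HEK293 cells expressing TRHR with calcium dye readout; series mostly up to about 58 µM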). The gist of the method:
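Agonist-mode calcium mobilisation screen: TRHR-transfected HEK293 cells cultured overnight (18 h), dye-loaded for 2 h at 37 °C, exposed to compounds, and monitored by fluorescence for 3 min.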

Each structure is given as a SMILES string. Several values for one entry are separate records, joined by “and”; a condition that tells them apart may be missing. Identical values can stand only once. Inconclusive results are not listed. More than one record can exist for a structure, and the calls need not agree. Activity calls are given as the source filed them. Unless noted, calls come from the whole dose curve; as a rule, active = well fitted curve in the direction sought with a large enough effect in the repeat runs; inconclusive = weak or mixed curves; inactive = no such curve, though single readings can be large; an effect the other way counts as inactive or inconclusive.

Sequence of Thyrotropin-releasing hormone receptor (Homo sapiens) (P34981 whole entry, looked up): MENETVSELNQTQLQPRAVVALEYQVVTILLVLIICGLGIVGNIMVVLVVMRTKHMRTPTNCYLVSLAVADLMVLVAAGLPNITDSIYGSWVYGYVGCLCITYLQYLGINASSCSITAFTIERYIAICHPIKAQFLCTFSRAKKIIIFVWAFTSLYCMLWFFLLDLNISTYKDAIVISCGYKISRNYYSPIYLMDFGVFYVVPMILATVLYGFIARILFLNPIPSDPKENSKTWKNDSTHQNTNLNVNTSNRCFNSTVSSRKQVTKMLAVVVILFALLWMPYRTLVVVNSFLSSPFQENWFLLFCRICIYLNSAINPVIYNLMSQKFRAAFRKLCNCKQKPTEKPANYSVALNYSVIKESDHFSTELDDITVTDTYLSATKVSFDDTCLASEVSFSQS
Sequence of Androgen receptor (Homo sapiens) (P10275 whole entry, looked up): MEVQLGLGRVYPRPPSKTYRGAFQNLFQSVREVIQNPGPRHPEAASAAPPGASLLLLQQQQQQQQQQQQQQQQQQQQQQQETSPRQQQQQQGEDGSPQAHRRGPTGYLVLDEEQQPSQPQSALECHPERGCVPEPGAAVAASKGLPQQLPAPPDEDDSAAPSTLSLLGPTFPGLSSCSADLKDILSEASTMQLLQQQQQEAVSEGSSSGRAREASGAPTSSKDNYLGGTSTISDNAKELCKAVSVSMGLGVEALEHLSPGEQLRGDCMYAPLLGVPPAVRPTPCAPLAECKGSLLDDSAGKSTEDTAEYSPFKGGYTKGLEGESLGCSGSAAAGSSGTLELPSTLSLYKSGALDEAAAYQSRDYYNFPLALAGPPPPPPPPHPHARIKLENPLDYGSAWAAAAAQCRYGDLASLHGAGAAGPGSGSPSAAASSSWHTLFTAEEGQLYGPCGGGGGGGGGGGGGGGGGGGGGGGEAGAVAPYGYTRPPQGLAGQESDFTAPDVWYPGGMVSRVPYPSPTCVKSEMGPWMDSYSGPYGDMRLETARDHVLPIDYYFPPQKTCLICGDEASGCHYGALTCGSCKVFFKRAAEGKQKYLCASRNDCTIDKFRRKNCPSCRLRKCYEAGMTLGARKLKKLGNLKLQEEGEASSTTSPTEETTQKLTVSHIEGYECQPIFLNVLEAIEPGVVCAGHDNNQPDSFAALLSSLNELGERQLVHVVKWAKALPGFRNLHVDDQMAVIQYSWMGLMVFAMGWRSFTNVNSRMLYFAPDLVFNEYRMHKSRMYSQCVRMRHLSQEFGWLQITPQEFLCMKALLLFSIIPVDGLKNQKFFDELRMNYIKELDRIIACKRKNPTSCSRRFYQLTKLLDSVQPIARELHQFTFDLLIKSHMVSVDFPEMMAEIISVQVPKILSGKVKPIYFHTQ

With `CC(=O)[O][Hg][c]1ccccc1`, the Potency was 3.44 µM (active) in experiment [1]; 4.29 µM (active) and 6.86 µM (active) and 7.5 µM (active) in experiment [2]; 1.92 µM (active) and 3.86 µM (active) and 5.31 µM (active) in [3]; 3.04 µM (active) and 4.33 µM (active) and 8.41 µM (active) in experiment [5]; 2.07 µM (active) and 5.88 µM (active) and 4.92 µM (active) in experiment [7]; 60.6 µM (active) and 68.6 µM (active) in experiment [8]. In addition, the Potency was 7.63 µM (active) and 13.7 µM (active) and 26.6 µM (active) in experiment [9]; 2.15 µM (active) in experiment [10]; 4.81 µM (active) and 3.86 µM (active) and 5.31 µM (active) in experiment [11]; 5.4 µM (active) and 5.45 µM (active) and 5.96 µM (active) in experiment [12]; 7.69 µM (active) and 8.71 µM (active) and 10.7 µM (active) in [13]; 8.63 µM (active) and 7.76 µM (active) and 9.52 µM (active) in experiment [14]. Also, in experiment [15], the Potency was 2.24 µM (active) and 3.06 µM (active) and 4.73 µM (active). Moreover, the outcome in experiment [4] was inactive. Besides, in experiment [6], the Potency entry is “inactive”.

With `CCNc1nc(Cl)nc(NCC)n1`, the call in experiment [16] was inactive. The Potency entry in experiment [1], in [2], in experiment [3], in experiment [5], in experiment [6] and in experiment [7] was “inactive” in each case. The Potency result in experiment [8], in [9], in experiment [17], in [10], in [11] and in experiment [12] was “inactive” throughout. Also, the Potency result in [13], in experiment [14], in experiment [18], in experiment [19], in [20] and in experiment [15] was “inactive” in each case.

`C[C@]12CCC(=O)C=C1CC[C@@H]1[C@@H]2CC[C@]2(C)C(=O)CC[C@@H]12`: the compound was classed as inactive in experiment [16]. In addition, the Potency entry in [1], in experiment [2], in experiment [6], in experiment [7], in experiment [8] and in [9] was “inactive” in each case. Also, the Potency entry in experiment [17], in experiment [13], in [14], in experiment [18], in [19] and in experiment [20] was “inactive” throughout. Also, the Potency result in experiment [15] is “inactive”. Besides, the Potency in experiment [3] was 53.5 µM (active) and 54.5 µM (active); in experiment [5] it was 47.7 µM (active) and inactive; in experiment [12], “inactive and 61.1 µM (active)”.

Consider `O=C(O)CCl`, for which, in [16], the compound was called inactive. Besides, the Potency entry in experiment [1], in [2], in [3], in experiment [5], in [7] and in experiment [8] was “inactive” each time. Also, the Potency entry in experiment [9], in [17], in experiment [10], in [11], in experiment [12] and in experiment [13] was “inactive” each time. The Potency result in experiment [14], in experiment [18], in experiment [19], in experiment [20] and in experiment [15] was “inactive” in each case.

As for `C1CCC(NC2CCCCC2)CC1`, the Potency result in experiment [2], in experiment [3], in [5], in experiment [6], in experiment [7] and in experiment [8] was “inactive” throughout. In addition, the Potency result in [9], in [17], in [10], in experiment [11], in [12] and in experiment [13] was “inactive” in each case. The Potency result in [14], in experiment [18], in [19], in experiment [20] and in [15] was “inactive” each time.

Take `CCC(=O)C(CC(C)N(C)C)(c1ccccc1)c1ccccc1` (configuration not stated): the result in [16] and in [4] was inactive. The Potency result in experiment [1], in experiment [2], in [5], in [6], in [7] and in [8] was “inactive” in each case. Moreover, the Potency result in experiment [9], in experiment [17], in experiment [10] and in [14] was “inactive” in each case. Moreover, the Potency in experiment [3] was 54.7 µM (active); in experiment [11], 54.7 µM (active); in experiment [12], 43.5 µM (active); in experiment [15] it was 27.4 µM (active).

The record behind these values is PubChem BioAssay (Tox21).
